From paper PMC11995724, “Antibiotic target discovery by integrated phenotypic and activity-based profiling of electrophilic fragments” (Cell chemical biology, 2025)
The whole screen tested about 3,200 compounds, of which about 110 (3.4%) showed an effect of 50% or more. The sample holds strong results, similar compounds and a random draw of the others, so the mix is not that of the screen.

The molecules below were run on T1, V. cholerae SAD30. Conditions: relative growth, OD600, LB; 25 µM; inhibitor.
T1 construct: SAD30
Set-up: species or system S. aureus MSSA476 (TSB) or V. cholerae SAD30 (LB); 384-well bacterial growth screen at 25 uM, OD600 relative to DMSO control

| Compound | % of control remaining [%] |
| --- | --- |
| CCN(c1ccc(C(=O)CCl)cc1)S(C)(=O)=O [10-F04, N-[4-(2-chloroacetyl)phenyl]-N-ethylmethanesulfonamide] | 100.994 |
| Cn1cc(C(=O)CCl)nn1 [10-M19, 2-chloro-1-(1-methyl-1H-1,2,3-triazol-4-yl)ethan-1-one] | 0 |
| O=C(CCl)c1ccoc1 [10-O09, 2-chloro-1-(furan-3-yl)ethan-1-one] | 123.281 |
| COc1ccc(Cc2cnc(NC(=O)CCl)s2)cc1 [4-F17, 2-chloro-N-{5-[(4-methoxyphenyl)methyl]-1,3-thiazol-2-yl}acetamide] | 111.451 |
| CC(Cl)C(=O)Nc1ccc2c(c1)CCC2 (stereo not drawn) [5-C19, 2-chloro-N-(2,3-dihydro-1H-inden-5-yl)propanamide] | 86.9181 |
| O=C(CCl)c1ccc(NC(=O)c2ccccc2)cc1 [10-B06, N-[4-(2-chloroacetyl)phenyl]benzamide] | 21.5079 |
| Cc1cc(F)c(C(=O)CCl)cc1F [10-L19, 2-chloro-1-(2,5-difluoro-4-methylphenyl)ethan-1-one] | 32.7294 |
| Cc1ccc(C=C(C#N)C(=O)Nc2ccccc2C)cc1 [8-G16, 2-cyano-N-(2-methylphenyl)-3-(4-methylphenyl)prop-2-enamide] | 72.8076 |
| CC(Cl)C(=O)NC(C)(C)c1ccc(F)cc1F (stereo not drawn) [6-E21, 2-chloro-N-[2-(2,4-difluorophenyl)propan-2-yl]propanamide] | 92.9756 |
| Cc1cc(C(=O)CCl)co1 [10-A13, 2-chloro-1-(5-methylfuran-3-yl)ethan-1-one] | 114.397 |
| CSc1ccccc1NC(=O)CN(C)C(=O)CCl [4-L03, 2-chloro-N-methyl-N-({[2-(methylsulfanyl)phenyl]carbamoyl}methyl)acetamide] | 116.282 |
| Cc1cc(C(=O)CCl)c(C)n1-c1cccc([N+](=O)[O-])c1 [10-B16, 2-chloro-1-[2,5-dimethyl-1-(3-nitrophenyl)-1H-pyrrol-3-yl]ethan-1-one] | 67.329 |
| CCN(CC)S(=O)(=O)c1cccc(NC(=O)CCl)c1 [4-M07, 2-chloro-N-[3-(diethylsulfamoyl)phenyl]acetamide] | 105.931 |
| C=CC(=O)N1CCCCC(S(C)(=O)=O)C1 (stereo not drawn) [2-E17, 1-(3-methanesulfonylazepan-1-yl)prop-2-en-1-one] | 92.6662 |
| O=C(CCl)c1cscn1 [10-L08, 2-chloro-1-(1,3-thiazol-4-yl)ethan-1-one] | 0 |
| CC(Cl)C(=O)N1CCN(S(=O)(=O)c2ccccc2)CC1 (stereo not drawn) [6-B12, 1-[4-(benzenesulfonyl)piperazin-1-yl]-2-chloropropan-1-one] | 88.4254 |
| Cc1ccc(NC(=O)C2(CNC(=O)C(C)Cl)CCCC2)cc1C (stereo not drawn) [7-J13, 1-[(2-chloropropanamido)methyl]-N-(3,4-dimethylphenyl)cyclopentane-1-carboxamide] | 74.8059 |
| O=C(CCl)c1ccc(F)c(F)c1 [10-L13, 2-chloro-1-(3,4-difluorophenyl)ethan-1-one] | 4.208 |
| C=CC(=O)N1CCC(C(=O)Oc2ccc(NC(C)=O)cc2)CC1 [3-M16, 4-acetamidophenyl 1-(prop-2-enoyl)piperidine-4-carboxylate] | 96.1478 |
| C=CC(=O)N1CCCCC1c1nc2ccccc2n1C (stereo not drawn) [3-F04, 1-[2-(1-methyl-1H-1,3-benzodiazol-2-yl)piperidin-1-yl]prop-2-en-1-one] | 96.3242 |
| CCN(Cc1ccc(Cl)s1)C(=O)CCl [6-M11, 2-chloro-N-[(5-chlorothiophen-2-yl)methyl]-N-ethylacetamide] | 83.1169 |
| CC(Cl)C(=O)Nc1ccccc1[N+](=O)[O-] (stereo not drawn) [4-G18, 2-chloro-N-(2-nitrophenyl)propanamide] | 96.0966 |
| Cc1noc(C)c1COC1CCN(C(=O)C(C)Cl)C1 (stereo not drawn) [7-O14, 2-chloro-1-{3-[(3,5-dimethyl-1,2-oxazol-4-yl)methoxy]pyrrolidin-1-yl}propan-1-one] | 78.3744 |
| C=CC(=O)N1CCC(n2ncc3ccccc32)CC1 [1-K22, 1-[4-(1H-indazol-1-yl)piperidin-1-yl]prop-2-en-1-one] | 95.6652 |

| Compound | % of control remaining [%] |
| --- | --- |
| Cc1cc(C(=O)CCl)c(C)n1-c1ccccn1 [10-C16, 2-chloro-1-[2,5-dimethyl-1-(pyridin-2-yl)-1H-pyrrol-3-yl]ethan-1-one] | 41.1455 |
| COc1ccc(Cl)cc1NC(=O)C(C)Cl (stereo not drawn) [6-G16, 2-chloro-N-(5-chloro-2-methoxyphenyl)propanamide] | 89.3355 |
| COC(=O)c1ccc2[nH]cc(C(=O)CCl)c2c1 [10-D05, methyl 3-(2-chloroacetyl)-1H-indole-5-carboxylate] | 99.1233 |
| CCOC(=O)c1c(NC(=O)CCl)sc(C)c1C [4-O15, ethyl 2-(2-chloroacetamido)-4,5-dimethylthiophene-3-carboxylate] | 102.998 |
| C=CC(=O)NCc1cnc(-c2ccc(C(F)(F)F)cc2)s1 [1-C13, N-({2-[4-(trifluoromethyl)phenyl]-1,3-thiazol-5-yl}methyl)prop-2-enamide] | 68.9088 |
| Cc1c(Cl)cccc1N1C(=O)C=CC1=O [10-B17, 1-(3-chloro-2-methylphenyl)-2,5-dihydro-1H-pyrrole-2,5-dione] | 23.3781 |
| CCC(=O)N1CCc2cc(C(=O)CCl)ccc21 [10-C22, 1-[5-(2-chloroacetyl)-2,3-dihydro-1H-indol-1-yl]propan-1-one] | 119.54 |
| N#CC(=Cc1ccc([N+](=O)[O-])o1)C(=O)NCc1ccco1 [8-I17, 2-cyano-N-[(furan-2-yl)methyl]-3-(5-nitrofuran-2-yl)prop-2-enamide] | -0.06798 |
| CC(Cl)C(=O)N1CCN(CCOc2ccc3c(c2)CCC3)CC1 (stereo not drawn) [6-H17, 2-chloro-1-{4-[2-(2,3-dihydro-1H-inden-5-yloxy)ethyl]piperazin-1-yl}propan-1-one] | 64.6128 |
| O=C(CCl)c1cc(Cl)ccc1Cl [10-E16, 2-chloro-1-(2,5-dichlorophenyl)ethan-1-one] | 49.5617 |
| CC(Cl)C(=O)N1CCn2c(C#N)ccc2C1C (stereo not drawn) [6-F22, 2-(2-chloropropanoyl)-1-methyl-1H,2H,3H,4H-pyrrolo[1,2-a]pyrazine-6-carbonitrile] | 96.0091 |
| O=C(CCl)N(Cc1ccc(Cl)cc1)C12CC3CC(CC(C3)C1)C2 [4-H07, N-(adamantan-1-yl)-2-chloro-N-[(4-chlorophenyl)methyl]acetamide] | 55.3806 |
| O=C(CCl)NC(c1ccccc1)C1CCCC1 (stereo not drawn) [6-O18, 2-chloro-N-[cyclopentyl(phenyl)methyl]acetamide] | 92.0656 |
| O=C(CCl)Cc1ccc(C(F)(F)F)cc1 [10-C19, 1-chloro-3-[4-(trifluoromethyl)phenyl]propan-2-one] | 79.6415 |
| C=CC(=O)Nc1cc(Cl)cc(C)c1OC [1-E16, N-(5-chloro-2-methoxy-3-methylphenyl)prop-2-enamide] | 87.145 |
| Cc1ccc(-n2c(C)cc(C(=O)CCl)c2C)cc1C [10-B14, 2-chloro-1-[1-(3,4-dimethylphenyl)-2,5-dimethyl-1H-pyrrol-3-yl]ethan-1-one] | 97.5648 |
| CCOc1ccc(-n2c(C)cc(C(=O)CCl)c2C)cc1 [10-K08, 2-chloro-1-[1-(4-ethoxyphenyl)-2,5-dimethyl-1H-pyrrol-3-yl]ethan-1-one] | 98.9675 |
| O=C1C=CC(=O)N1c1ccccc1F [10-D17, 1-(2-fluorophenyl)-2,5-dihydro-1H-pyrrole-2,5-dione] | 26.1835 |
| C=CC(=O)Nc1ccccc1Sc1nncs1 [1-G04, N-[2-(1,3,4-thiadiazol-2-ylsulfanyl)phenyl]prop-2-enamide] | 100.149 |
| O=C(CCl)NC1CCCc2nc(-c3ccccc3)sc21 (stereo not drawn) [7-B04, 2-chloro-N-(2-phenyl-4,5,6,7-tetrahydro-1,3-benzothiazol-7-yl)acetamide] | 86.833 |
| N#CC(=Cc1ccccc1Cl)C(=O)Nc1ccc2c(c1)OCCO2 [8-F03, 3-(2-chlorophenyl)-2-cyano-N-(2,3-dihydro-1,4-benzodioxin-6-yl)prop-2-enamide] | 94.4256 |
| C=CCNC(=O)C(C#N)=Cc1cccc2ccccc12 [9-L10, 2-cyano-3-(naphthalen-1-yl)-N-(prop-2-en-1-yl)prop-2-enamide] | 88.3073 |
| CC(C#N)CSc1ccccc1NC(=O)CCl (stereo not drawn) [6-K16, 2-chloro-N-{2-[(2-cyano-2-methylethyl)sulfanyl]phenyl}acetamide] | 86.757 |
| CC(C)NC(=O)C(C#N)=Cc1ccc(C(F)(F)F)cc1 [8-L13, 2-cyano-N-(propan-2-yl)-3-[4-(trifluoromethyl)phenyl]prop-2-enamide] | 68.3209 |
